Where “and” joins values, the source holds several entries; their conditions need not be identical. Identical values can stand only once. The campaign covered roughly 330,000 compounds. About 3,800 (1.2%) were called active. Shown is part of a subset that was picked to be rich in actives. Unmarked numbers belong to inactive results. No stated cut-off is given here; in the data, active means inhibition above about 15%; inconclusive means no clear call, values can overlap the other calls; inactive means below that.

The target in the experiment is NAD-dependent protein deacylase sirtuin-5, mitochondrial (Homo sapiens) (UniProt Q9NXA8). In words: blockers of sirtuin-5 deacylase activity – biochemical, fluorescence imaging, single point, set 5, primary screen (AID 652115). As to conditions: Purified SirT5, succinyl-peptide AMC, trypsin-coupled fluorescence; at 15 µM; stronger effect = higher value.
Sequence of NAD-dependent protein deacylase sirtuin-5, mitochondrial (Homo sapiens) (Q9NXA8 whole entry, looked up): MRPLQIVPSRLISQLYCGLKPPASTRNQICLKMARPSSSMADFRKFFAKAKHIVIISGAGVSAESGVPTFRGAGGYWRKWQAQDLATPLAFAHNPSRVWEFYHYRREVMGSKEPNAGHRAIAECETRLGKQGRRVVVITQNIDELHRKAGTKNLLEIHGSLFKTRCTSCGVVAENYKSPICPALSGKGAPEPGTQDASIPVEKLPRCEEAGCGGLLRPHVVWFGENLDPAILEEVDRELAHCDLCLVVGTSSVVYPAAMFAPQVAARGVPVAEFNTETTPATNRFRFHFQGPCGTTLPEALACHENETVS
Turning to `C[C@@H]1CN([C@H](C)CO)C(=O)c2cc(C#CCC3CCCC3)cnc2O[C@H]1CN(C)Cc1ccccn1`, the inhibition is -6.11%.

In the case of `Cc1ccc(NC(=O)C2CC(=O)N(c3ccc4c(c3)OCCO4)C2)cc1S(=O)(=O)N1CCCCCC1` (configuration not stated), the inhibition is 15.7% (active).

For the compound `COc1cccc(-c2cnc3c(c2)C(=O)N([C@@H](C)CO)C[C@H](C)[C@H](CN(C)C(C)=O)O3)c1`, the inhibition was 2.24%.

On to `COc1ccc2c3c(n(C)c2c1)[C@@H](CO)N(Cc1ccncc1)CC31CN(C(=O)C2CCC2)C1`, for which the inhibition was 2.18%.

With `N#Cc1c(C(F)(F)F)cc(-c2cccs2)nc1N1CCCCC1`, the inhibition is 5.73%.

In the case of `CN(C)CCCCCN(C)Cc1cc2ccccc2o1`, the inhibition was 36.8% (active).

Take `CCC(=O)N1[C@@H]2CN(C(=O)Nc3ccc(Cl)cc3)c3ccccc3[C@@H]2[C@@H]1CO`: the inhibition is -1.71%.

In the case of `C=CCC[C@H](Cc1ccc(F)cc1)C(=O)OC[C@@H](NC(=O)[C@@H](CC=C)CC(=O)N[C@H](CO)Cc1ccccc1)C(C)(C)C`, the inhibition is 0.931%.

For the compound `C[C@@H]1CN([C@@H](C)CO)S(=O)(=O)c2ccc(-c3ccc(F)cc3)cc2O[C@@H]1CN(C)CC1CC1`, the inhibition is -1.76%.

Regarding `O=C(Cn1ncc2c3ccccc3n(Cc3ccccc3)c2c1=O)NCCCN1CCOCC1`, the inhibition was 0.065%.

With `O=C(OCC(=O)N1CCOCC1)c1ccc2ccccc2c1`, the inhibition is -8.77%.

On to `CCC(=O)N(C)C[C@H]1Oc2cc(C#CCC(C)C)ccc2S(=O)(=O)N([C@H](C)CO)C[C@H]1C`, for which the inhibition was 0.389%.

Turning to `C[C@@H]1CN([C@@H](C)CO)C(=O)Cc2cc(NC(=O)Nc3ccc4c(c3)OCO4)ccc2O[C@@H]1CN(C)CC1CCCCC1`, the inhibition is 18.8% (active).

As for `COc1cccc(C#Cc2cnc3c(c2)C(=O)N([C@H](C)CO)C[C@@H](C)[C@@H](CN(C)C(=O)C2CCC2)O3)c1`, the inhibition is 0.234%.

With `C[C@H]1CN([C@@H](C)CO)C(=O)c2cccc(NC(=O)Nc3ccccc3)c2O[C@H]1CN(C)S(=O)(=O)c1ccc(F)cc1`, the inhibition was -1.45%.

For the compound `CCc1nnc(NC(=O)CCC(=O)N2CCN(c3cc(C)ccc3C)CC2)s1`, the inhibition was 18.5% (active).

`Cc1cccc(-c2ccc([C@H]3[C@H](CO)N4CCCCN(S(=O)(=O)c5cn(C)cn5)C[C@@H]34)cc2)c1`: the inhibition was -2.31%.

Take `Cc1ccc(C(=O)N/C(=C\c2ccc(F)cc2)C(=O)NCCN2CCOCC2)cc1`: the inhibition was -1.92%.

Consider `CCC(=O)N[C@H]1CC[C@H](CCn2cc(-c3cccc(OC)c3)nn2)O[C@H]1CO`, for which the inhibition was -2.52%.

As to `C[C@@H]1CN([C@@H](C)CO)C(=O)Cc2cc(NC(=O)Cc3ccccc3)ccc2O[C@@H]1CN(C)Cc1ccc(Oc2ccccc2)cc1`, the inhibition is 15.7% (active).

For `CCCN(C)C[C@H]1Oc2ncc(C#CCOC)cc2C(=O)N([C@@H](C)CO)C[C@H]1C`, the inhibition was 0.664%.

For the compound `Cc1ccc(SCCC(=O)NCc2ccccn2)cc1`, the inhibition was -1.1%.

`COc1ccc(S(=O)(=O)N(C)C[C@H]2OCCCC[C@H](C)Oc3ccc(NS(=O)(=O)c4ccc(F)cc4)cc3C(=O)N([C@@H](C)CO)C[C@@H]2C)cc1`: the inhibition was 20.4% (active).

As for `C[C@@H]1CN([C@@H](C)CO)C(=O)c2cccc(NC(=O)c3cnccn3)c2O[C@H]1CN(C)Cc1ccc(-c2ccccc2)cc1`, the inhibition was -1.19%.

With `C[C@@H]1CCCCO[C@@H](CN(C)Cc2ccc3c(c2)OCO3)[C@@H](C)CN([C@@H](C)CO)C(=O)c2cc(NC(=O)Nc3ccccc3)ccc2O1`, the inhibition is 0.341%.

Turning to `Cc1ccc(S(=O)(=O)N(C)C[C@@H]2Oc3cc(C4=CCCC4)ccc3S(=O)(=O)N([C@@H](C)CO)C[C@@H]2C)cc1`, the inhibition is 8.8%.

On to `Cc1ccc(-c2cnc3c(c2)C(=O)N([C@@H](C)CO)C[C@H](C)[C@H](CN(C)C(=O)c2cccnc2)O3)cc1`, for which the inhibition was 1.09%.

For `C/C=C/c1cnc2c(c1)C(=O)N([C@@H](C)CO)C[C@@H](C)[C@H](CN(C)Cc1cncnc1)O2`, the inhibition was -2.68%.

In the case of `C[C@H](CO)N1C[C@H](C)[C@@H](CN(C)S(=O)(=O)c2ccc(F)cc2)Oc2cc(C3=CCCC3)ccc2S1(=O)=O`, the inhibition was -0.634%.

With `CCNC(=O)[C@@H]1[C@@H](CO)[C@@H]2Cn3c(ccc(C4=CCCC4)c3=O)[C@H]1N2Cc1ccccc1`, the inhibition was -12.8%.

`C[C@@H]1CCCCO[C@@H](CN(C)C(=O)Nc2ccc(C(F)(F)F)cc2)[C@H](C)CN([C@@H](C)CO)C(=O)c2cc(N(C)C)ccc2O1`: the inhibition was 2.03%.

Consider `C[C@H](CO)N1C[C@H](C)[C@H](CN(C)Cc2cncnc2)Oc2cc(-c3ccccc3F)ccc2S1(=O)=O`, for which the inhibition is -2.9%.

As to `O=C(C1CCCCC1)N1CC2(C1)[C@H](c1ccccc1)[C@H](CO)N2CC1CCCC1`, the inhibition is 5.17%.

As for `CO[C@H]1O[C@H](CO)[C@@H](OC(=O)Nc2ccccc2-c2ccccc2)[C@H](OC(=O)Nc2ccccc2)[C@H]1OC(=O)Nc1ccccc1`, the inhibition was 8.45%.

As to `CC(C)c1cn([C@H]2C[C@@H]3O[C@H](CO)CC[C@@H]3O[C@@H]2CCc2ccc(C#CC3CCCCC3)cc2)nn1`, the inhibition is -3.82%.

Turning to `C[C@@H]1CN([C@@H](C)CO)C(=O)c2cc(NC(=O)Cc3ccccc3)ccc2O[C@H]1CN(C)Cc1ccc(Cl)c(Cl)c1`, the inhibition is 14.1%.

On to `O=C(NC(c1ccc(Cl)cc1)c1cnccn1)C1CCN(Cc2ccc(Cl)cc2)CC1` (configuration not stated), for which the inhibition is 18.2% (active).

Turning to `O=C(Nc1nnc(C2CC2)s1)c1ccccn1`, the inhibition was 23.4% (active).

Turning to `COc1cccc(S(=O)(=O)N2[C@@H]3CNC[C@H]2C3c2ccc(-c3cccc(C(=O)N(C)C)c3)cc2)c1` (some centres not stated), the inhibition is 3.63% and 4.46%.

On to `Cc1cnc(C)c(N2CCN(C(=O)C3CCC(=O)N(CCc4cccc(F)c4)C3)CC2)n1` (configuration not stated), for which the inhibition was -3.12%.

On to `Cc1noc(C)c1S(=O)(=O)N(C)C[C@@H]1OCCCC[C@@H](C)Oc2ccc(NC(=O)c3ccccc3)cc2C(=O)N([C@H](C)CO)C[C@H]1C`, for which the inhibition was 0.24%.

Take `Cc1scc(C(=O)NNC(=S)NCc2ccccc2)c1C`: the inhibition is -0.205%.

On to `C[C@@H]1CN([C@H](C)CO)S(=O)(=O)c2ccc(C3=CCCC3)cc2O[C@H]1CN(C)C(=O)Nc1ccc2c(c1)OCO2`, for which the inhibition is 7.25%.

Turning to `Cc1ccc(S(=O)(=O)N(C)C[C@@H]2OCCCC[C@@H](C)Oc3ccc(NS(=O)(=O)c4ccc(F)cc4)cc3C(=O)N([C@H](C)CO)C[C@H]2C)cc1`, the inhibition is 19.9% (active).

In the case of `CC(=O)Oc1ccc2c(=O)oc(-c3ccc([N+](=O)[O-])cc3)nc2c1`, the inhibition was -2.32%.

`C[C@H](O)C#Cc1ccc2c(c1)O[C@@H](CN(C)C(=O)C1CCCCC1)[C@H](C)CN([C@@H](C)CO)S2(=O)=O`: the inhibition is 5.37%.

For the compound `Cn1nnnc1SCC(=O)NNC(=O)c1ccc(Br)cc1`, the inhibition was 20.1% (active).

For the compound `CC=Cc1ccc2n(c1=O)C[C@@H]1[C@@H](CO)[C@H](C(=O)NC3CCCC3)[C@H]2N1C(=O)c1cnccn1` (mixture of isomers), the inhibition was -1.91%.

On to `CO[C@H]1CN(C)C(=O)c2ccc(NC(=O)c3cnccn3)cc2OC[C@H](C)N(C)C[C@@H]1C`, for which the inhibition was 0.983%.

Turning to `CCCN(C)C[C@H]1Oc2cc(-c3ccc(C)cc3)ccc2S(=O)(=O)N([C@H](C)CO)C[C@H]1C`, the inhibition was 1.13%.

On to `C[C@H](CO)N1C[C@H](C)[C@@H](CN(C)C(=O)NC2CCCCC2)Oc2c(NC(=O)Nc3ccc(F)cc3)cccc2C1=O`, for which the inhibition was 103% (active).

For the compound `C[C@@H]1CN([C@H](C)CO)S(=O)(=O)c2ccc(/C=C/c3ccccc3)cc2O[C@@H]1CN(C)C(=O)Nc1ccc(F)cc1`, the inhibition is 0.2%.

For `C[C@@H]1CN([C@@H](C)CO)C(=O)Cc2cc(NC(=O)Nc3cccc4ccccc34)ccc2O[C@H]1CN(C)CC1CCCCC1`, the inhibition was -4.93%.

Turning to `O=C1c2ccccc2NC(c2ccc(-c3cccc(Cl)c3)o2)N1O` (configuration not stated), the inhibition is 1.64%.

For the compound `C[C@@H]1CN([C@@H](C)CO)C(=O)c2cccc(NC(=O)Nc3ccc(F)cc3)c2O[C@H]1CN(C)Cc1ccc(-c2ccccc2)cc1`, the inhibition is -1.08%.

Take `OC[C@@H]1[C@H](c2ccc(Br)cc2)[C@@H]2CN(Cc3ccccn3)CCCCN12`: the inhibition is 3.43%.

Turning to `C/C(=C\c1ccccc1)C1NC(=O)c2c(sc3c2CCCC3)N1` (configuration not stated), the inhibition was -1.37%.

On to `C[C@H](CO)N1C[C@H](C)[C@@H](CN(C)S(C)(=O)=O)OCCCC[C@H](C)Oc2ccc(NC(=O)Nc3cccc4ccccc34)cc2C1=O`, for which the inhibition was -3.3%.

On to `O=C(O)CCCN1C(=O)C2C3c4ccccc4C(c4ccccc43)[C@@H]2C1=O` (some centres not stated), for which the inhibition is -0.491%.

In the case of `C[C@H]1CN([C@@H](C)CO)C(=O)Cc2cc(NC(=O)Nc3ccc4c(c3)OCO4)ccc2O[C@H]1CN(C)CC1CC1`, the inhibition was -1.18%.

As for `CCc1nnc(NS(=O)(=O)c2ccc(NC(=S)NC(=O)c3cccs3)cc2)s1`, the inhibition is 19.1% (active).

As for `Cc1ccc(NC2=C(Cl)C(=O)OC2OC(=O)c2ccccc2C)cc1` (configuration not stated), the inhibition was 17.3% (active).

For `Cc1ccc(S(=O)(=O)N(C)C[C@@H]2Oc3ccc(N(C)C)cc3C(=O)N([C@@H](C)CO)C[C@H]2C)cc1`, the inhibition was -7.63%.

With `COc1ccccc1-c1cn(CC[C@@H]2CC[C@@H](NC(=O)c3ccccc3F)[C@H](CO)O2)nn1`, the inhibition is -1.68%.

`O=C(CN1CCOCC1)NCC[C@H]1CC[C@@H](NC(=O)Nc2ccc(Cl)cc2)[C@@H](CO)O1`: the inhibition is 2.34%.

Turning to `Cn1cnc(CCNC(=O)C[C@@H]2CC[C@H]3[C@@H](COC[C@@H](O)CN3C(=O)Nc3ccc(Cl)cc3)O2)c1`, the inhibition was -1.27%.

`C[C@H](CO)N1C[C@H](C)[C@@H](CN(C)CC2CCOCC2)Oc2ncc(C#Cc3ccc(F)cc3)cc2C1=O`: the inhibition was -1.14%.

(Values after PubChem BioAssay AID652115 (Broad Institute, 2013).)
